An excerpt weighted towards active compounds, which were near 21% of everything screened.
Cycloheximide cs: counter-screen for Shiga toxin inhibitors: cycloheximide protein synthesis inhibition. cell reporter, cycloheximide protein synthesis inhibition counterscreen. max response, %. hit rate 12% among 300,000; in the data active = max response mostly above about 13%, no sharp cut-off; inactive = mostly below about 14%; also: read at 38.3 µM for the half of the compounds with a filed dose; 0% is about no effect
HCMV antiviral: human cytomegalovirus inhibition | activity change, negative = inhibition, % at 57.5 µM | AID 1259415 | HFF cells, HCMV-luciferase reporter, 72 h; hits give low values | hit rate 4.5% among 410,000; in the data active = activity change below about -60%; inconclusive = no clear call, values can overlap the other calls; inactive = above about -39%; also: % is scaled to controls: 0 for no effect and ±100 for the full control effect
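Screen run at 2 compound doses on HFFs infected with reporter HCMV, MOI 1 PFU/cell. Luciferase activity from cell lysates at 72 h post infection gave inhibition relative to buffer-only and Salinomycin wells.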
Pf growth 96h: inhibits malaria parasite growth, 96 h. P. falciparum luciferase reporter growth, 96 h. hit rate 6.9% among 320,000. AID 504834. Potency, µM (series often up to 28.7 µM), for the others: at the highest dose activity change, negative = inhibition, usual class: inhibitors; also: potency is read from the fitted curve at half-maximal effect; % is scaled to controls: 0 for no effect and ±100 for the full control effect
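P. falciparum expressing integrated firefly luciferase grown in erythrocytes (2% hematocrit, 0.05% parasitemia final) with compounds for 96 hours at 37 C, 5% CO2. Growth inhibition read as loss of luminescence after adding luciferase detection reagent.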
HCV inhibitor: inhibitors of hepatitis C virus infection. Huh7.5.1 HCVcc-Cre infection, luciferase reporter, 44 h. Potency, µM (titrated, usually from 41.8 µM), for the others: top-dose activity change, negative = inhibition, actives largely listed as inhibitors. hit rate 3.4% among 340,000; also: potency is read from the fitted curve at half-maximal effect; % is scaled to controls: 0 for no effect and ±100 for the full control effect
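HCVcc-Cre virus at an moi near 0.5 was added right after compound to cells cultured 4 h from seeding (1,000 cells/well). Luciferase activity was determined 44 h later, 15 min after substrate addition at RT.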
Pf growth 48h: inhibits P. falciparum growth in the first generation, 48 h; P. falciparum luciferase growth in erythrocytes, 48 h; Potency, µM (titrated, usually from 28.7 µM), without a hit: at the highest dose activity change, negative = inhibition, most hits filed as inhibitors; hit rate 5.9% among 310,000; also: potency is read from the fitted curve at half-maximal effect; % is scaled to controls: 0 for no effect and ±100 for the full control effect
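Compounds are pin-transferred into medium, infected erythrocytes (2% hematocrit, 0.1% parasitemia final) are added, and plates sit one parasite generation at 37 C in 5% CO2. Detection reagent is then added and luminescence measured.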
Shiga inhibitor: blocks Shiga toxin action in Vero cells. inhibition, % at 38.7 µM. Vero cells, Shiga toxin protein synthesis inhibition reporter. AID 2315. hit rate 9.2% among 290,000; in the data active = inhibition mostly above about 28%, no sharp cut-off; inactive = mostly below about 43%; also: 0% is about no effect
* marks the source's active call; other numbers are inactive results; i = inactive; ? = inconclusive; . = no result given; + = active, no number; [ ] = dose if it differs, or a comment. Unless noted, calls follow the shape of the dose curve; as a rule, active = well fitted inhibition curve with a large enough effect; inconclusive = small, poorly fitted or top-dose-only effect, or another doubt; inactive = no such curve, though single readings can be large or run the other way.

SMILES	Cycloheximide cs	HCMV antiviral	Pf growth 96h	HCV inhibitor	Pf growth 48h	Shiga inhibitor
Cc1ccc(S(=O)(=O)n2cc(C=O)c3ccccc32)cc1	1	26	9%	-28%	5%	-6
CCn1cc(S(=O)(=O)CC(=O)Nc2ccc(OC)cc2)c2ccccc21	-2	134	?	-4%	0%	-7
O=C(CNC(=O)c1ccccc1F)Nc1ccc2c(c1)OCO2	.	47	.	-2%	.	.
CC1=NN(c2ccccc2)C(=O)/C1=C/c1cc(C)n(C2CC2)c1C	-1	-68*	0%	-7%	?	-1
CCOC(=O)c1c(-c2ccc(C)o2)csc1NC(=O)CN1CCC(C(N)=O)CC1	-5	-3	?	4.5µM*	?	24
C[n+]1cccc(/C=N/Nc2nc(Cl)c(C#N)c(Cl)c2Cl)c1	0	1	-22%	8%	?	-14
NC(=O)c1cnn(-c2cccc(Cl)c2)c1N	7	-37	15%	7%	-11%	11
COc1ccc(CNC(=O)C(C)n2ccc3cc(S(=O)(=O)N4CCCCCC4)ccc32)cc1 (stereo not given)	-1	-9	?	6.3µM*	?	-3
O=C(O)c1ccc(/C=C2\CCCc3c2nc2ccccc2c3C(=O)O)cc1	-3	40	23%	13%	16%	-8
CCCC(=O)Nc1ccc(C(=O)COC(=O)C2CC2)cc1	.	-6	.	2%	.	.
COc1cccc(C(=O)N2CCC[C@H]2C(=O)N2CCC[C@H]2C(=O)N(C)Cc2ccccc2)c1	.	-10	.	.	.	.
Cc1nc(C(F)(F)F)ccc1C(=O)N1CCC(C)(C(=O)O)C1 (stereo not given)	.	6	.	.	.	.
CCN1CCN(c2ccc(S(=O)(=O)N3CCOCC3)cc2NC(=O)c2ccc(Cl)cc2Cl)CC1	.	-1	?	?	13µM*	.
COc1cc(OC)nc(NC(=O)NS(=O)(=O)c2ccc(F)cc2)n1	0	-13	-22%	14%	28%	-8
Cc1ccc(C2=NOC(=O)/C2=C\C=C\c2ccccc2)cc1	8	-109*	2.9µM*	?	-20%	3
CN(c1ccccc1)c1nc(N)c([N+](=O)[O-])c(N2CCCCCC2)n1	21*	31	-19%	?	?	56*
Cc1c(OCC(=O)N(C)c2ccccc2)ccc2c3c(c(=O)oc12)CCC3	24*	-11	?	-29%	?	74*
Cc1c(-c2cccc(Cl)c2)nc2ccccc2c1C(=O)OC/C(O)=C(\C#N)c1nc2ccccc2[nH]1	-1	-82*	10µM*	8.9µM*	-30%	31
COc1cc(C=O)ccc1OCc1ccc(Cl)nc1	41*	110	1%	11%	154%	66*
CCCC(=O)Nc1ccc(Cl)c(-c2nc3ncccc3o2)c1	5	-20	.	-22%	-1%[0.00184 µM]	-2
CC1Cc2ccccc2N1C(=O)c1ccc(N2CCCC2)c([N+](=O)[O-])c1 (stereo not given)	7	-39	?	13µM*	?	17
COc1ccc(NC(=O)N(CCN2CCCC2)Cc2cc3cc(OC)c(OC)cc3[nH]c2=O)cc1	1	8	?	-18%	9.3µM*	4
Cc1cccc(C(=O)NCC(=O)N2CCCCCCC2)c1	.	148	73%	7%	85%	.
O=C(NCCc1c[nH]c2ccccc12)OCCSS(=O)(=O)O	-1	-35	12µM*	2%	7%	-4
COc1cc2ncnc(NCc3cccc(Cl)c3)c2cc1OC	-3	?	?	?	?	-5
SMILES	Cycloheximide cs	HCMV antiviral	Pf growth 96h	HCV inhibitor	Pf growth 48h	Shiga inhibitor
Cc1ccccc1NC(=S)N(CCCN1CCCCC1)Cc1ccco1	1	8	-17%	-5%	-17%	-7
C/C(=N\NC(=S)NCCc1ccccc1)c1cccs1	17*	-17	-2%	?	?	24
O=Cc1c[nH]c2ccc(C(=O)c3ccccc3)cc12	32*	10	7%	22%	-1%	.
CC(C)C[C@H](NC(=O)[C@H](CO)NC(=O)[C@H](C)NC(=O)[C@H](CCCN=C(N)N)NC(=O)[C@H](CCCN=C(N)N)NC(=O)[C@@H](N)CC(C)C)C(=O)NCC(=O)O	6	.	.	.	.	-8
COc1ccc(NC(=O)C[C@H]2C(=O)N(C3CCCCC3)C[C@@H]2c2ccc(OC)cc2)cc1	.	2	.	.	.	.
CCOC(=O)c1ccc(NC(=O)c2oc3ccc4c(c3c2C)C(=O)CC(C)(CC)O4)cc1 (stereo not given)	.	7	.	.	.	.
CCN(CC)C(=O)c1ccc(-c2ccccc2)cc1	16*	-3	?	16%	?	+
Cc1n[nH]c(C)c1S(=O)(=O)N1CCc2ccccc2C1	-6	2	10µM*	10%	-19%	5
Cn1cccc1Cc1nnc(SCC(N)=O)n1CCc1ccccc1	-3	4	?	4%	2%	-13
Cc1ccc(SCc2nc(-c3ccncc3)no2)cc1	20*	57	2%	-12%	?	66*
CCOc1ccc(C2C(C#N)=C(N)Oc3cc(C)n(Cc4ccco4)c(=O)c32)cc1OC (stereo not given)	-2	-19	.	-14%	?	3
CCN(/N=C/C=C/c1ccccc1)c1cc(=O)n(C)c(=O)[nH]1	0	-3	7.4µM*	-1%	?	13
CCOc1ccccc1C1CC(=O)Nc2cc3c(cc21)OCO3 (stereo not given)	-5	?	?	11%	?	-6
COc1ccc(-c2nc3sc(CCNC(=O)C(=O)Nc4ccc(C)c(C)c4)c(C)n3n2)cc1	.	-5	.	.	.	.
O=[N+]([O-])/C=C/c1c(Cl)cccc1Cl	.	-19	.	8.9µM*	.	.
C/C(=N\OCC(=O)Nc1ccccc1Br)c1cccs1	28*	-33	-1%	?	-2%	55*
CC1(C(=O)NCc2ccccc2)CN(S(C)(=O)=O)CC(=O)N1C1CCN(Cc2ccccc2)CC1 (stereo not given)	.	-17	.	.	.	.
C[C@@H]1CCC(=O)N(CC[C@H](Sc2ccccc2)c2ccccc2)CC1	10*	-11	?	5%	?	14
CCOC(=O)CCC(NC(=O)c1ccc(NCN2C(=O)c3ccccc3C2=O)cc1)C(=O)OCC (stereo not given)	-6	53	4.1µM*	14%	.	-24
Cc1cccc(C)c1NC(=O)CSc1nnc(NC(=O)c2ccccc2C(=O)O)s1	-2	-21	?	2%	0%	2
CCS(=O)(=O)N1N=C(c2cccs2)CC1c1cc2cc(C)ccc2nc1Cl (stereo not given)	32*	?	?	?	?	58

Assay outcomes as filed in PubChem BioAssay.
